# Compound activity (PubChem)
# LEDGF integ inh: blocks HIV-1 LEDGF/p75-dependent DNA integration; inhibition, % at 3.7 µM; TR-FRET IN-LEDGF/p75 DNA integration, Eu/Cy5; 370,000 tested, 0.64% active;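 active = inhibition above the screen-wide mean plus 3 SD, cut at about 13% in these data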;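 also: signal is the Cy5 over europium emission ratio at 671 and 618 nm; 0% = plate median of compound wells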
# UHRF1 MBD2 ctr: human UHRF1 methylated DNA binding inhibitors. Q96T88. 370,000 tested, 0.75% active. UHRF1 binding to methylated oligo, TR-FRET. inhibition, % at 4.4 µM; in the data active = inhibition above about 21%;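 also: UHRF1 SRA domain binding a hemimethylated CpG hairpin DNA probe; 0% = median of test compound wells and 100% = reference inhibitor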
# MBD2 inh: inhibitors of human MBD2 binding to methylated oligonucleotide. Q9UBB5. TR-FRET. inhibition, % at 4.4 µM. 370,000 tested, 0.31% active. AID 686964; in the data active = inhibition above about 13%
# Target sequence (Q9UBB5 whole entry, looked up): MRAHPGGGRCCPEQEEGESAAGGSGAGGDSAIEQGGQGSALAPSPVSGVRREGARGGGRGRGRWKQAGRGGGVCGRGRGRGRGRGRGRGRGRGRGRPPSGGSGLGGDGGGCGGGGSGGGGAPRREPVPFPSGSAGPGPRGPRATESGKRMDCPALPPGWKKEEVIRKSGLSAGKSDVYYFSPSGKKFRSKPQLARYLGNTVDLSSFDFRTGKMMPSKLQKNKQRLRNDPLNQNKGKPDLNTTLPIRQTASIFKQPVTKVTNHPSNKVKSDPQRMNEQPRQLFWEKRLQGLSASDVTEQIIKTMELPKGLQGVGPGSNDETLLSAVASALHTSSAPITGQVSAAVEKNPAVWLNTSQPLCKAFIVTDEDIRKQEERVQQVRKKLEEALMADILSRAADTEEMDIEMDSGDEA
# DNMT1 block: blocks human DNA methyltransferase DNMT1. P26358. DNMT1 molecular beacon, Hinp1I cleavage, fluorescence. inhibition (reported as % activation of signal), % at 10 µM. 360,000 tested, 0.83% active; in the data active = inhibition above about 50%
# rCAG binder: r(CAG) repeat RNA binding; inhibition, % at 3 µM; AID 651821; TO-PRO-1 dye displacement fluorescence; 370,000 tested, 1.3% active;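 active = inhibition above the plate cutoff, the mean of all test compounds on that plate plus 3 SD, cut at about 35% in these data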;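 also: 0% = DMSO alone and 100% = 100 µM mitoxantrone as full dye displacement; higher means more dye released from RNA so lower well fluorescence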
# PG9 Ab binder: PG9 antibody binding by small molecule; AID 624416; TR-FRET gp120-PG9 antibody binding; inhibition, % at 6.7 µM; 360,000 tested, 0.43% active; in the data active = inhibition above about 8.5%
# * = called active by the depositor; i = inactive; . = no result given. Hits are enriched below; roughly 3.5% of the tested compounds scored in any of these assays.
SMILES,LEDGF integ inh,UHRF1 MBD2 ctr,MBD2 inh,DNMT1 block,rCAG binder,PG9 Ab binder
O=[N+]([O-])CC(=Nc1ccc(Cl)cc1)N/N=C\c1oc(O)c2ccccc12,6,-2,4,-13,53*,-2
O=C(CN1CCN(c2cccc(C(F)(F)F)c2)CC1)N(C1CCCC1)C1CCS(=O)(=O)C1 (stereo not given),-1,0,1,2,-3,-1
O=C1CCCc2oc3c(cc(NS(=O)(=O)c4ccc5c6c(cccc46)C(=O)N5)c4ccccc43)c21,3,-1,-5,-23,46*,0
NC(=O)c1ccc(NC(=O)COC(=O)CC2CC3CCC2C3)cc1 (stereo not given),-4,-2,0,-2,5,-2
COc1ccc(CNS(=O)(=O)/C=C/c2ccccc2CNC(=O)OC(C)(C)C)cc1,2,-2,-1,.,-2,.
O=C(N/N=C/c1ccc(-c2ccccc2Cl)o1)c1ccccc1,-2,-4,1,2,5,0
COC(=O)c1c(C)[nH]c(C(=O)COC(=O)Cn2cc(C(F)(F)F)ccc2=O)c1C,-5,82*,-1,3,-6,1
O=S(=O)(Nc1c(F)cccc1F)c1ccc(Cl)nc1,1,-3,0,1,1,1
Cc1c(NC2=NC(C)(C)Cc3ccccc32)c(=O)n(-c2ccccc2)n1C,-1,0,2,4,-3,-2
O=C(NC1(O)C(=O)c2ccccc2C1=O)c1ccc(C(F)(F)F)cc1,6,-2,-9,61*,0,1
CCCC1NC(=O)c2cc3ccccc3cc2-n2c1nc1ccc(F)cc1c2=O (stereo not given),-2,0,3,-10,0,-1
CC(=O)Nc1cc(-c2ccccc2N(C)C)cn2c(-c3cccc(C(F)(F)F)c3)cnc12,9,-6,-3,61*,-1,-1
COC(=O)[C@]12CCCCC=C1N(Cc1ccc(Cl)cc1Cl)C(=O)[C@H](CC(=O)N1CCN(C(=O)C3CC3)CC1)C2,-4,-3,1,.,6,-2
CC1C(=O)N2CCCc3cc(S(=O)(=O)N4CCC(C(N)=O)CC4)cc1c32 (stereo not given),1,0,-7,0,6,-1
COC(=O)[C@]12C[C@H](CC(=O)NCc3cccc4ccccc34)C(=O)N(Cc3ccc4c(c3)OCO4)C1=C[C@H](C(C)C)O[C@@H]2C1CC1,-3,0,2,.,8,.
N#Cc1ccc(COC(=O)CC(NC(N)=O)c2ccc(Cl)cc2)cc1 (stereo not given),0,-1,-2,4,0,0
Cc1c(N2C(=O)c3ccc4c5c(ccc(c35)C2=O)CC4)c(=O)n(-c2ccccc2)n1C,.,.,.,90*,.,.
CC(SCc1ccccc1)C(=O)Nc1ccc(F)cc1 (stereo not given),3,1,2,3,6,2
COc1ccc(CN2C(C(=O)NC3CCCC3)CSCCS2(=O)=O)cc1 (stereo not given),-2,2,7,.,5,.
O=S(=O)(Nc1ccc(-c2csc(-c3ccccc3)n2)cc1)c1ccc(F)cc1,-1,0,-2,-21,29,-1
COc1ccc(NS(=O)(=O)c2cc(NC(=O)CCc3ccccc3)ccc2N2CCOCC2)cc1,-1,31*,6,-7,7,-4
Cc1cccn2cc(-c3ccc(S(=O)(=O)N4CCCCC4)cc3)nc12,-1,25*,10,-2,-3,1
CN(C)C(=O)c1cc(Cl)ccc1Sc1cc(Cl)ccc1Cl,1,0,7,2,-8,2
COc1ccc(NCC(=O)Nc2cccc(S(=O)(=O)N3CCCC3)c2)cc1Cl,5,26*,-2,-4,9,-2
COC(=O)c1cc(Br)c(=O)n(CCc2ccccc2)c1,0,-1,1,0,2,1
SMILES,LEDGF integ inh,UHRF1 MBD2 ctr,MBD2 inh,DNMT1 block,rCAG binder,PG9 Ab binder
N#C/C(=C\c1ccc(-c2ccccc2[N+](=O)[O-])o1)C(=O)Nc1nc(-c2cccs2)cs1,3,-2,-4,28,50*,-1
Cc1ccc(S(=O)(=O)OCC(=O)Nc2ccc(C(=O)O)c(O)c2)cc1,15*,8,8,46,40*,-1
Cc1ccc(Cl)cc1N1CCN(C(=O)CCS(=O)(=O)c2ccc3c(c2)NC(=O)CO3)CC1,2,23*,-1,-7,0,1
CCCCNC(=O)c1nc(-c2ccccc2)oc1-c1ccc(Cl)cc1,-1,2,2,.,1,0
O=C(NC1CCCCC1)C(c1ccncc1)N(Cc1ccc2c(c1)OCO2)C(=O)c1cnsn1 (stereo not given),12,21*,0,-8,6,1
CCCCOc1ccc(NC(=O)Cn2c(=O)ccc3c(C)cc(C)nc32)cc1,0,2,2,-3,-5,9.0*
O=C(N/N=C/c1ccccn1)c1cccc(S(=O)(=O)Nc2ccccc2Cl)c1,1,-1,1,-1,24,-1
CC1=NN(c2ccccc2)C(=O)/C1=C\c1ccc(Br)s1,5,0,2,11,11,-3
CCc1noc(C)c1C(=O)NNC(=O)c1nn(CC)c(=O)c2ccccc12,1,0,3,1,-2,2
CC(C)CCC1(CCO)C(=O)N=C(N)NC1=O (stereo not given),-1,-1,-1,2,3,-1
CCOC1=C2CN(S(=O)(=O)c3ccc(C)cc3)[C@H](c3cccc4ccccc34)C[C@H]2[C@H]2C(=O)N(c3ccccc3)C(=O)[C@H]2C1,-2,-1,0,-2,12,-2
COc1cc(C(=S)N2CCOCC2)ccc1OC(=O)c1ccc(Br)cc1,-2,-1,2,-2,-5,1
Cc1sc(NC(=O)C2=COCCO2)nc1-c1ccc(Br)cc1,1,30*,-6,5,5,7
Cc1cc(-c2csc(NC(=O)c3ccc(C#N)cc3)n2)c(C)n1Cc1ccco1,68*,57*,22*,10,59*,-1
CCCCNc1c(-c2ccc(OC)c(SC3CCCCC3)c2)nc2ccc(C)cn12,1,0,-1,-17,6,3
COc1cc(C(=O)Oc2c(OC)cc(C(=S)N3CCOCC3)cc2OC)cc(OC)c1OC,-3,24*,2,-2,-5,0
COc1cc(O)c(CCC(=O)c2ccc(OC)c(OC)c2)c(OC)c1,-3,63*,2,1,-1,0
COc1cc(C)nc(N(C)S(=O)(=O)c2ccccc2Cl)n1,12,28*,9,0,-3,-3
Cc1ccccc1SCC(=O)Nc1ccc(N2CCOCC2)cc1,0,-2,0,-1,13,0
Cc1ccc(NS(=O)(=O)c2cccs2)nc1,2,30*,5,1,0,-3
